Pf growth 48h = P. falciparum growth inhibition at 48 hours (one generation); 310,000 compounds, 5.9% hits; P. falciparum luciferase growth in erythrocytes, 48 h; Potency, µM (series often up to 28.7 µM), inactives show top-dose activity change, negative = inhibition, actives largely listed as inhibitors; further: on the % scale 0 is the no-effect control and ±100 the full control effect
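A one-generation exposure of luciferase-tagged malaria parasites in RPMI 1640/Albumax erythrocyte culture, 37 C and 5% CO2. Inhibition is inferred from decreased luminescence after adding detection reagent.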
Sm TGR inh = blocks Schistosoma mansoni thioredoxin glutathione reductase; Q962Y6; purified TGR, DTNB reduction, TNB absorbance 405 nm; Potency, µM (series often up to 114 µM), for inactives: top-dose activity change, negative = inhibition, hits mostly inhibitors; 360,000 compounds, 3% hits; AID 485364; further: on the % scale 0 is the no-effect control and ±100 the full control effect; nearly all actives have a fitted effect of over 60% in size
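Kinetic colorimetric format: TGR-catalysed, NADPH-driven DTNB reduction monitored via TNB absorbance. Enzyme dispensed at 20 nM; compound exposure 15 min at room temperature before reaction start.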
SARS PLpro yeast = blocks SARS-CoV papain-like protease in a yeast assay | S. cerevisiae expressing SARS-CoV PLpro, growth rescue | Potency, µM (top dose mostly 32.9 µM), for the others: top-dose activity, positive = growth rescue, usual class: activators | 330,000 compounds, 0.19% hits; calls by dose curve; further: 0% is about no effect; nearly all actives have a fitted effect of over 55% in size
AmpC inh no detg = blocks E. coli AmpC beta-lactamase in detergent-free assay; P00811; AmpC nitrocefin hydrolysis, absorbance 480 nm, 0.0001% Triton; Potency, µM (series often up to 57.1 µM), without a hit: at the top dose activity change, negative = inhibition, usual class: inhibitors; 330,000 compounds, 0.52% hits;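 further: plate controls were no compound for no effect and no enzyme for full effect; nearly all actives have a fitted effect of over 20% in size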
Target sequence (P00811 whole entry, looked up): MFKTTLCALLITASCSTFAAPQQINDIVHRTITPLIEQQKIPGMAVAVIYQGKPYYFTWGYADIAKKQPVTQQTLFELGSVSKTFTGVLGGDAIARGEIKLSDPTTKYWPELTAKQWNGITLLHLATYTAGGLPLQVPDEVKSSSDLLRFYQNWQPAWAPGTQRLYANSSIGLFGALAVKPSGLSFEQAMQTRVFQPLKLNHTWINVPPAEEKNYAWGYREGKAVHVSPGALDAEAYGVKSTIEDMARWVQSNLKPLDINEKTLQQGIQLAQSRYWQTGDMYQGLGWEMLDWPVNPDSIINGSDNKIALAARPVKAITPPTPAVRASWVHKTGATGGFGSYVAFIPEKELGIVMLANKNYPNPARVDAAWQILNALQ
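AmpC (5.3 nM in the dispensed reagent) in 20 mM phosphate pH 7.0 with 0.01% (detergent screen) or 0.0001% Triton X-100 was preincubated with compounds for 15 min at room temperature. Nitrocefin was then added from an 800 uM solution, and hydrolysis was followed at 480 nm.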
AmpC detergent = inhibitors of E. coli AmpC beta-lactamase with detergent; P00811; AmpC hydrolysis of nitrocefin, absorbance 480 nm, 0.01% Triton; Potency, µM (doses to about 114 µM), inactives show at the top dose activity change, negative = inhibition, most hits filed as inhibitors; 370,000 compounds, 0.041% hits; AID 485294;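 further: 0% = no-compound wells and -100% = no-enzyme wells; nearly all actives have a fitted effect of over 25% in size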
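AmpC (5.3 nM in the dispensed reagent) in 20 mM phosphate pH 7.0 with 0.01% (detergent screen) or 0.0001% Triton X-100 was preincubated with compounds for 15 min at room temperature. Nitrocefin was then added from an 800 uM solution, and hydrolysis was followed at 480 nm.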
Pf growth 96h = inhibits malaria parasite growth, 96 h; Potency, µM (top dose mostly 28.7 µM), for inactives: at the highest dose activity change, negative = inhibition, usual class: inhibitors; P. falciparum luciferase reporter growth, 96 h; AID 504834; 320,000 compounds, 6.9% hits; further: on the % scale 0 is the no-effect control and ±100 the full control effect
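Plates of compound plus infected erythrocytes (2% hematocrit, 0.05% parasitemia final) incubate 96 hours, 37 C, 5% CO2. Detection reagent added; reduced luminescence from the parasites' luciferase reporter flags inhibition.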
Numbers without * were called inactive; ? = inconclusive; . = no result given; ! = repeats disagree. Only some compounds are listed: those with a hit (about 12% of all), similar ones and a draw of the others. Unless noted, the call rests on the fitted dose curve; in most records, active means well fitted curve in the direction sought with a large enough effect; inconclusive means small, poorly fitted or top-dose-only effect, or another doubt; inactive means no such curve, though single readings can be large; an effect the other way counts as inactive or inconclusive. Potency means the concentration at half of the fitted maximal effect.

SMILES | Pf growth 48h | Sm TGR inh | SARS PLpro yeast | AmpC inh no detg | AmpC detergent | Pf growth 96h
CCN(CC)c1ccc(C(=O)OCC(=O)Nc2cccc(S(=O)(=O)NC3=NCCCCC3)c2)cc1 | ? | 0% | -3% | -5% | -4% | ?
O=C1OC(NC(=O)c2ccccc2)C(n2cc(CO)nn2)=C1Cl (configuration not stated) | -7% | 0.79µM* | 1% | -34% | ? | ?
COc1ccc(-n2ncc3c(NCc4ccc5c(c4)OCO5)ncnc32)cc1 | 99% | 7% | 4% | -23% | 3% | 67%
CCOc1ccc(CCNC(=O)COC(=O)/C=C/c2ccc(C)o2)cc1OCC | 13µM* | 50µM* | 1% | 77% | -9% | 5.2µM*
COc1c(O)ccc(/C=C(\C#N)c2nc3ccccc3[nH]2)c1[N+](=O)[O-] | 8% | -1% | -7% | 1% | -1% | 4.1µM*
Cc1cccnc1NC(=O)c1ccc(Cl)c(S(=O)(=O)N2CCCCCC2)c1 | ? | 3% | 11% | 12% | 1% | ?
Cc1ccc(C)c(OC(=O)C2CSC3(C)CCC(=O)N23)c1C (configuration not stated) | ? | -12% | -4% | 40% | 9% | ?
CCC(C)NC(=O)c1cnn(-c2ccc(Cl)cc2)c1C1CCN(C(=O)OC(C)(C)C)CC1 (configuration not stated) | . | -6% | . | . | 7% | .
Cc1cc2occ(CC(=O)N(CC(C)C)c3c(N)n(Cc4ccccc4)c(=O)[nH]c3=O)c2cc1C | 17µM* | 1% | . | -22% | -13% | -7%
Cc1cc(Cl)ccc1NC(=O)CCS(=O)(=O)c1ccc2c(c1)CC(C)N2C(=O)C1CC1 (configuration not stated) | . | -1% | . | . | 13% | .
COc1nc(-c2ccc(C)cc2)ccc1-c1noc(-c2ccc(C(C)(C)C)cc2)n1 | . | -1% | . | . | 20% | .
Cc1cc(OC(C)C(=O)Nc2ccccc2C(=O)N2CCCC2)ccc1Cl (configuration not stated) | -13% | 0% | -2% | 59% | ? | 8%
COc1cc(OC)cc(N(C(=O)CNC(=O)c2ccco2)C(C(=O)NCC2CCCO2)c2ccccc2)c1 (configuration not stated) | 0% | 3% | -1% | 104% | -1% | 9%
O=C1N(c2ccccc2)CCN1c1ccccc1 | 322% | 5% | 0% | -6% | -15% | 10µM*
CC(C)Oc1cccc(C(=O)NC(=S)Nc2cccc(C(F)(F)F)c2)c1 | 57% | 0% | -1% | -22% | -7% | 65%
Cn1c(=O)c2c(nc(CN3CCN(c4ccccc4F)CC3)n2Cc2ccccc2F)n(C)c1=O | . | 2% | . | . | -8% | .
CSc1ccccc1-c1n[nH]c(=S)o1 | 13µM* | 1% | 0% | -19% | ? | 38%
O=S(=O)(Nc1ccc(Cl)cc1)c1ccc(N2CCOCC2)c(NC(=S)NCCN2CCOCC2)c1 | ? | -9% | -2% | 41% | -11% | -12%
CCOc1ccc(-c2nnc(Nc3ccc(OC)c(C(=O)N4CCCCC4)c3)c3ccccc23)cc1 | 4.1µM* | 9% | -17% | 94% | -8% | 1.2µM*
Cc1ccccc1CN1C(=O)c2ccccc2Sc2ccc(C(=O)NCCN3CCOCC3)cc21 | 8.3µM* | -6% | -2% | 197% | 5% | ?
CCCNC(=O)C(Sc1ccccc1)c1ccccc1 (configuration not stated) | -21% | 0% | 24% | -18% | -12% | -26%
COCC(C)n1c(C)cc(C(=O)COc2ccc(N(C)S(=O)(=O)c3ccc(NC(C)=O)cc3)cc2)c1C (configuration not stated) | 4.7µM* | 9% | -2% | 167% | -14% | 1.3µM*
Cn1c(Cn2nnc(-c3ccccc3)n2)nnc1SCc1ccccc1Cl | 12% | 0% | -13% | 11% | 0% | .
Cc1cc(NC(=O)CSc2nnc(-c3cccc(Cl)c3)o2)no1 | ? | 1% | -4% | -14% | -7% | 2.9µM*
Cc1ccc(C2=NC(c3ccccc3)=Nc3ccc(Cl)cc3N2)cc1 | . | 0% | . | . | 21% | .
SMILES | Pf growth 48h | Sm TGR inh | SARS PLpro yeast | AmpC inh no detg | AmpC detergent | Pf growth 96h
O=C(Cc1cccs1)N/N=C/C=C\c1ccco1 | 41% | 25µM* | 9% | -31% | -8% | 180%
N#Cc1c(N)nc2c(c1-c1cccnc1)CCCCC2 | ? | 0% | ? | -24% | ? | .
COc1ccc(C(C(C(=O)c2ccco2)N2CCOCC2)N2CCOCC2)cc1 (configuration not stated) | 16% | 45µM* | 13% | -2% | -15% | -1%
COc1ccc(-n2nc(C(=O)N(C)c3cccc(C(F)(F)F)c3)c3c4ccccc4n(C)c3c2=O)cc1 | . | 4% | . | . | 3% | .
CCCC12CN3CC(C)(CN(C1)C3c1cn(CC)c3ccccc13)C2=O (configuration not stated) | . | 0% | . | . | 18% | .
COc1ccc(OCC(=O)N2CCN(c3nnc(-c4ccccc4)c4ccccc34)CC2)cc1 | ? | 0% | -6% | 43% | -17% | 1.9µM*
O=C(Nc1ccc(Cl)cc1C(=O)NCc1cccnc1)c1ccc(Cl)cc1Cl | 8.3µM* | -2% | 10% | -33% | -3% | 3.3µM*
CC(=O)NCCC1CCN(C(=O)C2CCC(=O)N(C3CCCC3)C2)CC1 (configuration not stated) | 8% | -11% | 6% | -8% | -5% | ?
CCCCCC(=O)NC(=S)Nc1ccc(N2CCOCC2)cc1 | -20% | -17% | 13µM* | -37% | -5% | 4%
CC1=C(C(=O)OCCc2ccccc2)C(c2ccsc2)NC(=O)N1C (configuration not stated) | -4% | 5% | 22% | 37% | -1% | -21%
Cc1cc(Cn2ccnc2)c(C)cc1Cn1ccnc1 | 13µM* | -7% | -2% | -14% | 0% | ?
S=c1[nH]nc(-c2cccnc2)n1/N=C/C=C/c1ccco1 | -9% | . | 1% | -15% | -7% | 22%
CC(C)(CO)Nc1nc(Nc2ccccc2)nc(Nc2ccccc2)n1 | 13µM* | 3% | 3% | -16% | -5% | 7.4µM*
O=C(Cc1ccccc1)NC1CC(=O)N(c2ccccc2)C1 (configuration not stated) | . | -2% | . | . | -2% | .
CCOc1ccccc1Oc1c(C)oc2cc(OC(=O)c3ccco3)ccc2c1=O | 30% | 35µM* | -22% | -22% | -1% | 44%
Cc1nc(N2CCOCC2)c2c(C(=O)N(C)Cc3ccccc3)c(C)oc2n1 | . | 11% | . | . | 23% | .
COc1cc2c(cc1OC)C(C1C(=O)CCCC1=O)N(C(=O)CCl)CC2 (configuration not stated) | 5% | -32% | 0% | -1% | -6% | -22%

Compound activity deposited in PubChem BioAssay by National Center for Advancing Translational Sciences (NCATS).
